The values that follow come from PubChem BioAssay (NCATS).

Assay [1] is described as follows: qHTS profiling for inhibitors of Plasmodium falciparum proliferation (AID 504749).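 For activity, negative = inhibition: 0% = DMSO vehicle and full inhibition = artemisinin control.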 Note: nearly all actives have a fitted effect of over 60% in size. As to conditions: P. falciparum in erythrocytes, SYBR Green DNA, 72 h. The essentials:
(§1)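 Three-day growth assay of blood-stage parasites in erythrocytes (0.3% parasitemia, 2.5% hematocrit) at 37 C, 5% CO2, quantified by SYBR Green DNA staining after overnight detergent lysis.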
Background: qHTS replaces the single test concentration by a dilution series.

In assay [2] the test system is ATS189. Described as above. To be noted: P. falciparum in erythrocytes, SYBR Green DNA, 72 h; series mostly up to 28.7 µM. The essentials:
as §1

The test system of assay [3] is CP191. Described as above. As to conditions: P. falciparum in erythrocytes, SYBR Green DNA, 72 h; series mostly up to 28.7 µM. The essentials:
as §1

The test system of assay [4] is 3D7. Described as above. To be noted: P. falciparum in erythrocytes, SYBR Green DNA, 72 h; series mostly up to 28.7 µM. The essentials:
as §1

In assay [5] the test system is AA1029. Described as above. To be noted: P. falciparum in erythrocytes, SYBR Green DNA, 72 h; series mostly up to 28.7 µM. The essentials:
as §1

The test system of assay [6] is ATS95. The assay is described as above. As to conditions: P. falciparum in erythrocytes, SYBR Green DNA, 72 h; series mostly up to 28.7 µM. The essentials: as §1
Assay [7] deals with C2A. The assay is described as above. As to conditions: P. falciparum in erythrocytes, SYBR Green DNA, 72 h; series mostly up to 28.7 µM. The essentials: as §1
In assay [8] the test system is CP185. Described as above. As to conditions: P. falciparum in erythrocytes, SYBR Green DNA, 72 h; series mostly up to 28.7 µM. The essentials: as §1
In assay [9] the test system is 7G8. Described as above. As to conditions: P. falciparum in erythrocytes, SYBR Green DNA, 72 h; series mostly up to 28.7 µM. The essentials:
as §1

In assay [10] the test system is AS120. The description is as above. To be noted: P. falciparum in erythrocytes, SYBR Green DNA, 72 h; series mostly up to 28.7 µM. The essentials:
as §1

The mark [11] stands for this setting: at 28.7 µM (top of the series), parasite line A.
The mark [12] stands for this setting: at 28.7 µM (top of the series), parasite line B.

Molecules are shown by their SMILES. Inconclusive results are not listed. A number with no mark means an inactive call. The source made the active and inactive calls. Calls come from the whole dose curve; as a rule, active = well fitted inhibition curve with a large enough effect; inconclusive = small, poorly fitted or top-dose-only effect; inactive = flat fitted curve, though single readings scatter.
Potency is the fitted concentration of half-maximal effect.

As to `CCCCCCCCCCCCCCCC[N+](C)(C)CCN(Cc1ccc(OC)cc1)c1ncccn1`, the activity, negative = inhibition in assay [1] (at 12.8 µM (top of the series), parasite line A) is -28.5%. The Potency entry in assay [2] was “inactive”. In addition, the Potency in [3] was 0.794 µM (active).

On to `O=C(Nc1ccc(Oc2ccc(Cl)cc2)c(Cl)c1)c1cc(I)cc(I)c1O`, for which the Potency entry in assay [4], in assay [5], in assay [2], in assay [6], in assay [7] and in assay [8] was “inactive” in each case.

Regarding `Clc1ccc2c(c1)CCc1cccnc1C2=C1CCNCC1`, the activity, negative = inhibition in assay [1] (setting [11]) was -8.94%; in [1] (setting [12]) it was -21.2%. For the same compound, the Potency result in assay [7] and in assay [8] was “inactive” throughout.

With `CCCCC(CC)CN=C(N)NC(N)=NCCCCCCN=C(N)NC(N)=NCC(CC)CCCC` (stereo not drawn), the Potency was 1 µM (active) in assay [1] (parasite line A); 1.58 µM (active) in [4]; 0.316 µM (active) in assay [9]; 1.41 µM (active) in [5]; 0.891 µM (active) in [10]; 3.16 µM (active) in assay [2]. The Potency was 1.41 µM (active) in assay [6], 2.24 µM (active) in assay [7], 1.41 µM (active) in [8] and 1 µM (active) in [3].

For the compound `CCCCCCCCCCCCCCNCCO`, the Potency in assay [1] (parasite line A) was 10 µM (active); in assay [9] it was 10 µM (active); in [10], 12.6 µM (active). Moreover, the Potency result in assay [6] is “inactive”.

In the case of `Cc1ccc(O)c2ncccc12`, the activity, negative = inhibition in [1] (setting [12]) was -28.2%. Further, the Potency entry in assay [9], in assay [5], in assay [2], in assay [6], in assay [7] and in [8] was “inactive” throughout. For the same compound, the Potency result in assay [3] was “inactive”.

As for `O=C1OCCN1/N=C/c1ccc([N+](=O)[O-])o1`, the Potency in [9] and in [5] was 10 µM (active) each time. For the same compound, the Potency entry in [7] was “inactive”.

On to `CCN(CC)CCOc1ccc(C(O)(Cc2ccc(Cl)cc2)c2ccc(C)cc2)cc1` (stereo not drawn), for which the Potency in assay [9] is 5.01 µM (active); in [5] it was 11.2 µM (active); in assay [2], 11.2 µM (active).

Regarding `CN(C)CC/C=C1\c2ccccc2Sc2ccc(Cl)cc21`, the Potency in [1] (parasite line B) was 8.91 µM (active); in assay [9], 12.6 µM (active); in assay [10], 11.2 µM (active); in assay [6], 11.2 µM (active). The Potency entry in assay [4] is “inactive”.

Turning to `CCOc1ccc(Cc2nccc3cc(OCC)c(OCC)cc23)cc1OCC`, in [1] (at 12.8 µM (top of the series), parasite line B), the activity, negative = inhibition is -21.6%. The Potency entry in assay [9], in assay [5], in assay [10], in [2], in [6] and in assay [7] was “inactive” throughout. In addition, the Potency result in assay [8] is “inactive”.

For `C=C(CC)C(=O)c1ccc(OCC(=O)O)c(Cl)c1Cl`, the values for the Potency in assay [1] (parasite line A), in [9] and in [10] were 12.6 µM (active), 14.1 µM (active) and 12.6 µM (active), respectively.

Consider `C[C@@H]1C(=O)NC2=Nc3cccc(Cl)c3CN21`, for which the activity, negative = inhibition in [1] (setting [12]) was -2.54%. Also, the Potency result in assay [4], in assay [9], in assay [5], in [10], in assay [2] and in [6] was “inactive” each time. Besides, the Potency entry in [7], in assay [8] and in [3] was “inactive” throughout.

As for `Oc1ccc(Cl)c2cccnc12`, the activity, negative = inhibition in assay [1] (setting [11]) was -27%. For the same compound, the Potency entry in assay [5], in [10], in [2], in [6], in assay [7] and in assay [8] was “inactive” throughout.

Turning to `CCOC(=O)/C=C(C)/C=C/C=C(C)/C=C/c1c(C)cc(OC)c(C)c1C`, the Potency in [9] is 12.6 µM (active).

As for `Oc1c(I)cc(I)c2cccnc12`, the Potency result in assay [7] was “inactive”.

`CO/N=C1\CN(c2nc3c(cc2F)c(=O)c(C(=O)O)cn3C2CC2)CC1CN` (stereo not drawn): the Potency in [4] is 10 µM (active); in [9] it was 7.94 µM (active); in [5], 7.94 µM (active); in assay [3], 8.91 µM (active).

Turning to `CN1CCC[C@@H]1c1cccnc1`, the activity, negative = inhibition in [1] (setting [11]) is 3.02%. In addition, the Potency entry in assay [4], in assay [9], in assay [5], in assay [10], in [2] and in [6] was “inactive” each time. Besides, the Potency result in assay [7], in [8] and in assay [3] was “inactive” each time.

Take `C[C@@H]1CN(CCCn2c3ccccc3c3ccccc32)C[C@H](C)N1`: the Potency is 10 µM (active) in assay [1] (parasite line A); 4.47 µM (active) in [9]; 4.47 µM (active) in [5]; 12.6 µM (active) in [10]; 11.2 µM (active) in [7]; 7.08 µM (active) in assay [3].

Take `CC/C(=C(/CC)c1ccc(O)cc1)c1ccc(O)cc1`: in assay [1] (setting [12]), the activity, negative = inhibition is -19.4%. In addition, the Potency entry in [4], in [5], in assay [10], in [6], in assay [7] and in [8] was “inactive” throughout.

`CC(=O)OCC(=O)[C@@]1(OC(C)=O)[C@@H](C)C[C@H]2[C@@H]3C[C@H](F)C4=CC(=O)C=C[C@]4(C)[C@@]3(F)[C@@H](O)C[C@@]21C`: the activity, negative = inhibition in assay [1] (setting [11]) was -18.2%. For the same compound, the Potency result in assay [4], in assay [5], in assay [10], in assay [2], in [7] and in assay [8] was “inactive” each time. Moreover, the Potency entry in [3] is “inactive”. Besides, in [9], the Potency is 8.91 µM (active).

As for `CCCOC(C(=O)OC1CCN(C)CC1)(c1ccccc1)c1ccccc1`, the activity, negative = inhibition in assay [1] (setting [11]) was -18.3%. Further, the Potency in [9] is 11.2 µM (active).

With `CCCCCCCCCCOCC(O)CN` (stereo not drawn), in [1] (setting [11]), the activity, negative = inhibition is -16.8%. Further, the Potency entry in assay [4], in assay [7] and in assay [3] was “inactive” each time. Moreover, the Potency in [9] was 12.6 µM (active).

As for `CC(C)=CCC1C(=O)N(c2ccccc2)N(c2ccccc2)C1=O`, in assay [7], the Potency entry is “inactive”.

In the case of `CC(C)NC[C@@H](O)COc1cccc2ccccc12`, in assay [1] (setting [11]), the activity, negative = inhibition was 4.7%. Also, the Potency result in assay [4] and in assay [7] was “inactive” throughout. Also, the Potency is 5.62 µM (active) in assay [9], 11.2 µM (active) in assay [5], 8.91 µM (active) in assay [10] and 10 µM (active) in assay [2].

With `CCCCc1nc(Cl)c(CO)n1Cc1ccc(-c2ccccc2-c2nn[nH]n2)cc1`, the Potency in assay [1] (parasite line B) was 12.6 µM (active); in assay [4], 5.62 µM (active); in assay [9] it was 6.31 µM (active); in assay [5] it was 10 µM (active); in assay [10], 8.91 µM (active); in [6], 12.6 µM (active).

Take `CC(C)COC(=O)c1ccc(N)cc1`: the activity, negative = inhibition in assay [1] (setting [12]) is -17.5%. For the same compound, the Potency result in assay [4], in [9], in assay [5], in [10], in assay [2] and in assay [6] was “inactive” each time. Also, the Potency entry in [7], in [8] and in [3] was “inactive” throughout.

For the compound `c1ccc(-c2ccc(C(c3ccccc3)n3ccnc3)cc2)cc1` (stereo not drawn), the Potency in assay [1] (parasite line B) was 11.2 µM (active); in assay [9] it was 2 µM (active); in [10], 3.98 µM (active); in assay [2] it was 8.91 µM (active); in [8], 10 µM (active); in assay [3], 11.2 µM (active).

In the case of `O=C(CCCN1CCC(O)(c2ccc(Br)cc2)CC1)c1ccc(F)cc1`, the results for the Potency in assay [4], in [9] and in [6] were 5.62 µM (active), 2.82 µM (active) and 3.16 µM (active), respectively.

As for `CCN(CC)CCNC(=O)COc1ccc(Cl)cc1`, the Potency entry in [4], in assay [7] and in [3] was “inactive” throughout. Moreover, the Potency in [10] is 12.6 µM (active).

Turning to `CN(C)C(=S)SC(=S)N(C)C`, the figures for the Potency in assay [4], in [9] and in assay [10] were 11.2 µM (active), 6.31 µM (active) and 12.6 µM (active), respectively.

Turning to `COc1cccc(CCc2ccccc2OCC(CN(C)C)OC(=O)CCC(=O)O)c1` (stereo not drawn), the Potency in [1] (parasite line B) is 6.31 µM (active); in assay [4] it was 10 µM (active); in assay [9] it was 0.631 µM (active); in assay [5], 3.98 µM (active); in assay [10], 4.47 µM (active); in [2] it was 5.62 µM (active). Also, the Potency in assay [6] is 5.62 µM (active); in [7], 10 µM (active); in [8], 8.91 µM (active).
